Test systems include SR leukemia; RPMI-8226 leukemia; OVCAR-8 ovarian; OVCAR-5 ovarian; OVCAR-4 ovarian; SK-OV-3 ovarian; IGROV1 ovarian; HS 578T breast; NCI/ADR-RES ovarian; T-47D breast; BT-549 breast; MDA-MB-435 melanoma; SW-620 colon; MCF7 breast; HCT-116 colon; HCC-2998 colon; KM12 colon; OVCAR-3 ovarian.
Common to all, as to assay: NCI-60 one-dose screen, 48 h (100 = growth as untreated, 0 = no growth, -100 = all killed)
Common to all, as to conditions: 10 µM unless noted

This is part of a sample that, as a whole, favours compounds with a hit. Of some 83,000 tested, about 20% had one in any assay.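 Results are percent growth after 48 hours of single-concentration exposure. 100 means growth as in untreated cells, lower positive values show inhibition; negative values down to -100 show cell death.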 Unmarked numbers belong to inactive results. The source made the active and inactive calls. Rule for the calls: active = growth percent below 10; inactive = the rest.

Regarding `Cc1c(Cl)cccc1NS(=O)(=O)c1ccccc1`, the growth was 113% in the experiment on SR leukemia; 123% in the experiment on RPMI-8226 leukemia; 112% in the experiment on OVCAR-8 ovarian; 92% in the experiment with OVCAR-5 ovarian; 73.3% in the experiment on OVCAR-4 ovarian; 105% with SK-OV-3 ovarian. The growth with IGROV1 ovarian is 114%; with HS 578T breast, 102%; with NCI/ADR-RES ovarian it was 104%; in the experiment with T-47D breast, 109%; with BT-549 breast, 105%; in the experiment on MDA-MB-435 melanoma, 101%. Also, the growth in the experiment with SW-620 colon was 106%; with MCF7 breast, 107%; in the experiment on HCT-116 colon, 104%; in the experiment with HCC-2998 colon it was 109%; in the experiment with KM12 colon, 116%.

On to `CC1=NN(c2cccc(Cl)c2)C(=O)/C1=C\c1cn(CC(O)CN2CCCCC2)c2ccccc12` (stereo not drawn), for which the growth in the experiment with SR leukemia is -8.32% (active); with RPMI-8226 leukemia it was 34.8%; in the experiment on OVCAR-8 ovarian, 76.6%; in the experiment on OVCAR-5 ovarian, 83.9%; with OVCAR-4 ovarian, 75.9%; in the experiment on SK-OV-3 ovarian, 94.6%. Besides, the growth with IGROV1 ovarian was 49.8%; in the experiment with HS 578T breast, 91.1%; in the experiment on NCI/ADR-RES ovarian, 75.3%; in the experiment with T-47D breast it was 83.3%; in the experiment with BT-549 breast, 96.1%; with MDA-MB-435 melanoma it was 1.51% (active). For the same compound, the growth in the experiment with SW-620 colon was 7.47% (active); with MCF7 breast, 41.1%; in the experiment with HCT-116 colon it was 10.2%; in the experiment with KM12 colon, 29.7%.

For `CO[C@H]1/C=C/O[C@@]2(C)Oc3c(C)c(O)c4c(c3C2=O)C(=O)C(/C=N/N(c2ccccc2)c2ccccc2)=C(NC(=O)/C(C)=C\C=C\[C@H](C)[C@H](O)[C@@H](C)[C@@H](O)[C@@H](C)[C@H](OC(C)=O)[C@@H]1C)C4=O`, the growth with SR leukemia is -13% (active); in the experiment with RPMI-8226 leukemia, -19.1% (active); in the experiment on OVCAR-8 ovarian it was 7.09% (active); in the experiment on OVCAR-5 ovarian it was -43.7% (active); in the experiment with OVCAR-4 ovarian it was 9.98% (active); with SK-OV-3 ovarian it was 12.2%. Moreover, the growth in the experiment with IGROV1 ovarian is -16.3% (active); in the experiment on OVCAR-3 ovarian, -83% (active); in the experiment with HS 578T breast, -0.488% (active); with NCI/ADR-RES ovarian, 6.55% (active); in the experiment with MDA-MB-435 melanoma, -17.4% (active); with SW-620 colon, 2.36% (active). For the same compound, the growth in the experiment with MCF7 breast is 2.54% (active); in the experiment on HCT-116 colon, 0.555% (active); in the experiment on HCC-2998 colon it was -70.4% (active); with KM12 colon, -23.9% (active).

Regarding `CN(CCC(=O)/C(=C\c1ccccc1)c1ccc(Cl)cc1)Cc1ccccc1`, the growth with SR leukemia is -1.56% (active); in the experiment with RPMI-8226 leukemia, -11.3% (active); in the experiment on OVCAR-8 ovarian, 11.8%; with OVCAR-5 ovarian it was 25.2%; in the experiment with OVCAR-4 ovarian, 89.7%; in the experiment with SK-OV-3 ovarian, 120%. Also, the growth in the experiment on IGROV1 ovarian was 14.4%; in the experiment with OVCAR-3 ovarian it was 1.15% (active); with HS 578T breast, 28.9%; with T-47D breast, 15.3%; in the experiment on BT-549 breast, 12.7%; in the experiment on MDA-MB-435 melanoma, 1.24% (active). Further, the growth is 4.45% (active) in the experiment on SW-620 colon; 28.3% in the experiment with MCF7 breast; 2.49% (active) with HCT-116 colon; 105% in the experiment on HCC-2998 colon; 67.1% in the experiment on KM12 colon.

`COc1ccc(-c2c(N)n[nH]c2-c2ccccc2O)cc1OC`: the growth with SR leukemia is 53.9%; in the experiment on RPMI-8226 leukemia, 52.8%; in the experiment with OVCAR-8 ovarian, 68.3%; with OVCAR-5 ovarian, 92.2%; in the experiment on OVCAR-4 ovarian, 94.7%; with SK-OV-3 ovarian it was 84.1%. Also, the growth in the experiment with IGROV1 ovarian is 94.6%; in the experiment with OVCAR-3 ovarian it was 108%; in the experiment on NCI/ADR-RES ovarian, 98.2%; with T-47D breast, 70%; in the experiment with BT-549 breast, -4.52% (active); in the experiment with MDA-MB-435 melanoma it was 93.4%. Besides, the growth in the experiment on SW-620 colon was 110%; in the experiment with MCF7 breast it was 96.5%; in the experiment with HCT-116 colon, 94.9%; in the experiment on HCC-2998 colon it was 107%.

For `[2H]c1nc(Nc2ncc(F)c(-c3cc(F)c4nc(C)n(C(C)C)c4c3)n2)c([2H])c([2H])c1CN1CCN(C([2H])([2H])C([2H])([2H])[2H])CC1`, the growth was 36.3% in the experiment with SR leukemia; 42.8% with RPMI-8226 leukemia; 67.1% in the experiment with OVCAR-8 ovarian; 55.6% in the experiment on OVCAR-5 ovarian; 74.2% in the experiment on OVCAR-4 ovarian; 18.8% in the experiment with SK-OV-3 ovarian. Also, the growth was 47.3% in the experiment with IGROV1 ovarian; 35.7% with HS 578T breast; 81% with NCI/ADR-RES ovarian; 54.6% in the experiment with T-47D breast; 51.3% in the experiment on BT-549 breast; 51.7% with MDA-MB-435 melanoma. Besides, the growth with SW-620 colon was 43.5%; in the experiment on MCF7 breast, 30.3%; with HCT-116 colon, 26.1%; with HCC-2998 colon it was 82.4%; with KM12 colon it was 40.5%.

On to `O=C(Nc1ccccn1)[C@H](O)[C@@H](O)C(=O)N1CCOCC1`, for which the growth in the experiment on SR leukemia was 120%; with RPMI-8226 leukemia it was 106%; with OVCAR-8 ovarian, 96.7%; in the experiment on OVCAR-5 ovarian, 118%; in the experiment with OVCAR-4 ovarian, 123%; with SK-OV-3 ovarian, 105%. Moreover, the growth is 105% in the experiment on IGROV1 ovarian; 107% in the experiment on OVCAR-3 ovarian; 104% with NCI/ADR-RES ovarian; 100% in the experiment on T-47D breast; 114% in the experiment with BT-549 breast; 111% with MDA-MB-435 melanoma. The growth with SW-620 colon is 110%; with MCF7 breast, 110%; in the experiment on HCT-116 colon, 99.3%; in the experiment with HCC-2998 colon, 116%; with KM12 colon, 108%.

Consider `Nc1c(-c2nc3ccc(Br)cc3c(=O)[nH]2)nnn1-c1ccccc1`, for which the growth in the experiment with SR leukemia is 57.7%; with RPMI-8226 leukemia, 92.1%; in the experiment with OVCAR-8 ovarian, 97.7%; in the experiment with OVCAR-5 ovarian it was 95.8%; with OVCAR-4 ovarian, 6.63% (active); with SK-OV-3 ovarian, 112%. The growth was 90.3% with IGROV1 ovarian; 80.2% in the experiment with OVCAR-3 ovarian; 91.8% in the experiment with HS 578T breast; 78.3% in the experiment with T-47D breast; 63.1% with BT-549 breast; 72.2% in the experiment on MDA-MB-435 melanoma. Besides, the growth is 88.1% in the experiment with SW-620 colon; 78.7% in the experiment on MCF7 breast; 48.2% in the experiment on HCT-116 colon; 80.6% in the experiment with HCC-2998 colon; 61.6% in the experiment with KM12 colon.

For the origin of these results see PubChem BioAssay (NCI).
